Compound activity: PubChem BioAssay, National Center for Advancing Translational Sciences (NCATS)
Shown are actives, neighbours in structure and some others; about 1.3% of the full set was active somewhere.
gsp agonist = gsp mutant agonism | gsp mutant cells, cAMP HTRF, 30 min | Potency, µM (highest dose often 76.9 µM), inactives show top-dose activation (cAMP increase), hits mostly activators | actives 0.13% (n = 340,000) | AID 624287; active means well fitted activation curve with a large enough effect; inconclusive means small, poorly fitted or top-dose-only effect, or another doubt; inactive means no such curve, though single readings can be large or run the other way; cell line not stated here;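 further: phosphodiesterase inhibitor Ro 20-1724 added with compounds to block cAMP breakdown; potency means the concentration at half of the fitted maximal effect; nearly all actives have a fitted effect of over 60% in size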
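Cells in DMEM/10% FBS with G418 were pretreated with compounds in DMSO plus […] (300 uM stock) for 30 min at 37C. cAMP was measured by HTRF (cAMP-d2 plus anti-cAMP antibody-K) after 30 min at room temperature.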
RXFP1 ag = activates the human relaxin receptor RXFP1; Q9HBX9; HEK293T-RXFP1 cAMP TR-FRET, 30 min; response scale: percent of porcine relaxin response, buffer zero; Potency, µM (top dose mostly 57.5 µM), without a hit: top-dose activation, hits mostly activators; actives 0.3% (n = 370,000); AID 2676; active means well fitted activation curve with a large enough effect; inconclusive means small, poorly fitted or top-dose-only effect; further: potency means the concentration at half of the fitted maximal effect; on the % scale 0 is the no-effect control and ±100 the full control effect; nearly all actives have a fitted effect of over 60% in size
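cAMP rise read by TR-FRET after 30 min, 37C compound exposure (up to 58 uM) in RXFP1-transfected HEK293 cells with Ro 20174 present. EC50 from Hill-equation fits, with 29 nM porcine relaxin as 100% and buffer as basal.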
gsp antag = antagonists of gsp mutant (McCune-Albright syndrome); Potency, µM (series often up to 76.9 µM), for the others: top-dose activity change, negative = inhibition, most hits filed as inhibitors; actives 0.4% (n = 340,000); AID 624288; gsp-mutant cells, cAMP HTRF, 30 min; calls by dose curve; cell line not stated here;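 further: intracellular cAMP measured with PDE inhibitor Ro 20-1724 present during compound exposure; potency means the concentration at half of the fitted maximal effect; on the % scale 0 is the no-effect control and ±100 the full control effect; nearly all actives have a fitted effect of over 65% in size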
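Cells, 2000/well, grown 16–24 h in DMEM 10% FBS with 0.5 mg/ml G418, then compounds plus […] (300 uM addition stock), 30 min at 37C. cAMP read by HTRF (cAMP-d2 and anti-cAMP antibody-K in lysis buffer) after 30 min RT.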
RXFP1 antag = blocks the human relaxin receptor RXFP1; HEK293-RXFP1, relaxin-stimulated cAMP HTRF, 30 min; hits give low values; actives 0.59% (n = 350,000); Q9HBX9; activity change, negative = inhibition, % at 57.5 µM; AID 1259400;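 active means activity change of -60% or lower, but not beyond a set lower limit; inconclusive means change between -60% and -40%, or beyond the set limit; inactive means change above -40%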; further: on the % scale 0 is the no-effect control and ±100 the full control effect
TSHR antag = antagonists of human thyroid stimulating hormone receptor; TSHR-expressing cells, TSH-stimulated cAMP HTRF, 2 h; hits give low values; activity change, negative = inhibition, % at 11.5 µM; actives 0.2% (n = 330,000);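 active means activity change below a set negative limit, meaning inhibition stronger than a set level, cut at about -70% in these data; inconclusive means activity change between two set negative limits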; further: on the % scale 0 is the no-effect control and ±100 the full control effect
Target sequence (P16473 whole entry, looked up): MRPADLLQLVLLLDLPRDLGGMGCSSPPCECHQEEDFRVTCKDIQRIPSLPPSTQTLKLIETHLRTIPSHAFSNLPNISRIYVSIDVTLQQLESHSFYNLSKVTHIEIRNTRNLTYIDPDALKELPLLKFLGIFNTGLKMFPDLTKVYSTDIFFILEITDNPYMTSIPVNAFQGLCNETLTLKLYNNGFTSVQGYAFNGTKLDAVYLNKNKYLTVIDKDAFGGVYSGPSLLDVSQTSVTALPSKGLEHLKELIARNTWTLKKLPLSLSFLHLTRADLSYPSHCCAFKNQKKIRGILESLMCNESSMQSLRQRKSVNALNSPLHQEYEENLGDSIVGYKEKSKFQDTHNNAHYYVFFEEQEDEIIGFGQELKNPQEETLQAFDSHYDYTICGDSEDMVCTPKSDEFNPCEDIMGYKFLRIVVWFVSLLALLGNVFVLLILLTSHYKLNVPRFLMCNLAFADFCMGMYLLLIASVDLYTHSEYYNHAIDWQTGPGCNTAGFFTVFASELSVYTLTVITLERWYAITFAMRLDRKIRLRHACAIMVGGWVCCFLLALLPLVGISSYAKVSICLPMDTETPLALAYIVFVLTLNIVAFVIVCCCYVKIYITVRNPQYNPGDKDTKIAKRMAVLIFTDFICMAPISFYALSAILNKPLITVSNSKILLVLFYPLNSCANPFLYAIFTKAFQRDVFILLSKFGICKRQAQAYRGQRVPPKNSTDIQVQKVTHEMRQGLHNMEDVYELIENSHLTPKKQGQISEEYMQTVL
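TSHR-expressing cells, 200/well, pre-treated with compound, then stimulated with EC80 TSH (4nM final) for 2 hours at 37 deg C. cAMP measured by competitive HTRF: anti-cAMP cryptate antibody in lysis buffer plus cAMP-d2, read after 30 minutes at room temperature.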
Akt phos inh = Akt phosphorylation inhibition | Neuro2A IGF-stimulated pAkt S473 HTRF, 20 min; hits give low values | activity change, % for hits at 50 µM | actives 0.32% (n = 360,000) | AID 651550; in the data active means activity change below about -80%; inconclusive means mostly about -51% to -80%; further: on the % scale 0 is the no-effect control and ±100 the full control effect
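Single-point screen (50 µM final compound) in Neuro2A cells stimulated 20 min with 6 nM IGF at 37 deg C. After lysis, Ser473-phosphorylated Akt read by HTRF (ex 330 nm, em 615/665 nm) as the 665/615 ratio.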
* = called active by the depositor; i = inactive; ? = inconclusive; . = not tested or not shown; [ ] = remark or other dose.

SMILES | gsp agonist | RXFP1 ag | gsp antag | RXFP1 antag | TSHR antag | Akt phos inh
CCCCc1nc2ccccc2n2c(-c3ccc(OC)cc3)c3c(=O)n(C)c(=O)n(C)c3c12 | . | 0.2% | . | -13.1 | . | .
Cc1c(OCC(=O)NCC(O)c2ccccc2)ccc2c(-c3ccccc3)cc(=O)oc12 (stereo unspecified) | . | 0.0% | 28.2µM* | . | 6.0 | i
CCC1Sc2ccc(S(=O)(=O)N3CCN(c4ccccc4)CC3)cc2NC1=O (stereo unspecified) | ? | -0.4% | -19.6% | -66.9* | -10.6 | i
CCCCCC(=O)N1C[C@H](O)[C@@H](n2cc(COC(=O)c3ccccc3)nn2)C[C@@H]1c1ccc(OC)cc1 | ? | . | . | 5.7 | . | i
CCCCC[C@H](O)C=C[C@H]1[C@H](O)CC(=O)[C@H]1CC=CCCCC(=O)O | . | . | . | 3.3 | . | .
CCc1ccc(-n2c(=O)c3sc4ccccc4c3n(CC(=O)N(CC)Cc3ccccc3)c2=O)cc1 | . | -1.0% | . | . | . | .
Oc1nc(Nc2ccc(F)cc2)sc1/C=C1\C=Nc2ccccc21 | 11.8%[15.4 µM] | 2.4% | -26.5% | -104.0* | -23.8 | i
Cn1c(SCn2nnc3ccccc3c2=O)nc2ccccc2c1=O | . | -2.5% | . | . | 1.1 | .
CCCCCCSc1cc(-c2nc3cc(C)ccn3c2NCCCC)ccc1OC | . | 8.2% | -3.0% | . | -0.1 | i
O=C(CCC1N=C2c3ccccc3N=C(SCC(=O)NCC3CCCO3)N2C1=O)NCc1ccc(F)cc1 (stereo unspecified) | ? | 28.8% | 6.2% | -69.0* | 21.9 | .
CN(C)c1ccc(N=Cc2ccco2)cc1 | 27.3% | -5.8% | ? | ? | -74.2* | ?
COC(=O)c1sc(NC(=O)c2c(F)cccc2F)c(C#N)c1C | -27.9% | 1.5% | -26.6% | 1.1 | -5.7 | i
Cc1ccccc1OCc1nnc(SCC(=O)Nc2ccc3nc(SCC(=O)NC(C)(C)C)sc3c2)n1C | ? | 0.9% | 31.6µM* | -7.0 | -5.5 | i
CC(C)(C)c1ccc(C(=O)CCC(=O)OCC(=O)NCCc2ccc(S(N)(=O)=O)cc2)cc1 | 0.8% | -0.5% | 31.6µM* | -38.6 | -6.3 | i
O=[N+]([O-])c1ccc(Cl)c(S(=O)(=O)Nc2ccc(-c3ccc(N4CCOCC4)nn3)cc2)c1 | 2.0% | 0.7% | ? | -19.4 | -15.2 | i
CC1CCCCN1C(=O)COC(=O)c1cc(Cl)c2c(c1)OCO2 (stereo unspecified) | -4.2% | -1.2% | -5.0% | -10.6 | -2.3 | i
Cc1ccc(C)c(N2CCN(C(=O)C34CC5CC(C3)CC(n3nnc(C)n3)(C5)C4)CC2)c1 | -2.9%[15.4 µM] | -2.7% | 39.8µM* | ? | -27.4 | i
COc1ccc(-c2cc3c(=O)n(CC(=O)NCc4cccnc4)nc(C)n3n2)cc1 | 13.2% | 0.6% | -1.8% | 13.6 | -139.0* | i
N#C/C(=C\c1ccc[nH]1)C(=O)Nc1ccccc1Cl | ? | -3.7% | 31.6µM* | -11.9 | -1.1 | i
CC1(C(=O)NS(=O)(=O)c2ccc(F)cc2F)CCN1C(=O)C1(c2ccc(Cl)cc2)CCC1 (stereo unspecified) | . | . | . | . | . | i
Cc1nc(SC(C(N)=O)c2ccccc2)c(C#N)c(C)c1C (stereo unspecified) | 2.6%[15.4 µM] | 2.9% | 7.9% | -3.7 | 0.6 | i
COc1cc(C)c(C(=O)CC(=O)c2c(C)cc(OC)cc2C)c(C)c1 | 10.9% | . | -5.2% | -65.7* | . | i
CC(C)[C@H](NC(=O)[C@@H]1Cc2ccccc2CN1C(=O)OC(C)(C)C)C(=O)NC1CCCC1 | 7.6% | 1.7% | ? | -102.9* | -10.6 | .
